# This is a sample that favours compounds with a hit; in the whole collection about 3.4% have one here.
# HIF-2a block – blocks HIF-2a reporter activity; 786-0 RCC cells HIF-2a reporter, luciferase luminescence, overnight; inhibition, % at 18.8 µM; actives 0.72% (n = 360,000);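 active means inhibition of the luminescence signal of 40% or more relative to plate controls, in a single-dose primary screen at 18.75 µM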
# TWEAK Fn14 block – TWEAK-Fn14 signaling inhibition. inhibition, % at 10 µM. TWEAK-stimulated Fn14 reporter cells, luciferase luminescence, 8 h. AID 1159606. actives 2% (n = 360,000); in the data active means inhibition above about 50%
# Shn3 3UTR inh – inhibitors of Schnurri-3 3'UTR reporter in osteoblasts; inhibition, % at 12.5 µM; actives 0.52% (n = 360,000); Clone20 osteoblast Shn3 3'UTR firefly luciferase, 24 h;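 active means mean inhibition of at least 75% with every replicate also reaching 75%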;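 further: 0% = median of neutral control wells and 100% = pilot-screen positive control compound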
# TROY NFkB inh – inhibitors of TROY-dependent NF-kB signaling. Q293 LMP1-TROYcd NF-kB luciferase reporter, 4 h. inhibition, % at 10 µM. actives 0.98% (n = 360,000);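 active means compounds whose plate-normalised and pattern-corrected inhibition of the luciferase reporter signal at the single screening dose is 50% or more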
# TRPM1 prom inh – MITF TRPM1 promoter inhibition in SK-MEL-5 cells; actives 0.83% (n = 330,000); SK-MEL-5 TRPM1 promoter luciferase, 24 h; inhibition, % at 12.5 µM;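 active means mean inhibition across replicates of 60% or more, whatever share of single replicates reaches that level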
# EBV LMP1 NFkB – reduces LMP1-driven NF-kappaB luciferase signal. actives 0.69% (n = 350,000). LMP1-induced NF-kappaB luciferase reporter cells, luminescence. AID 504558. inhibition, % at 12.5 µM; in the data active means inhibition above about 41%;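 further: 0% = neutral control wells and 100% = reference inhibitor control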
# Active calls of the source: *; . = no result shown.
SMILES,HIF-2a block,TWEAK Fn14 block,Shn3 3UTR inh,TROY NFkB inh,TRPM1 prom inh,EBV LMP1 NFkB
CC(=O)Nc1ccc(S(=O)(=O)N(C)CC(=O)OCC(=O)N(C)C2CCS(=O)(=O)C2)cc1 (centres undefined),-1,-3,-3,5,1,-2
CCOc1ccccc1NC(=O)C(OC(=O)c1cnccn1)c1ccccc1 (centres undefined),4,-26,3,-9,-2,4
COc1ccc(Cl)cc1S(=O)(=O)NCc1cccnc1,19,-9,-2,5,3,3
NC(=O)c1oc2ccccc2c1NC(=O)c1ccc([N+](=O)[O-])o1,16,44,58,-9,83*,4
COC1c2ccccc2C(=O)N1Cc1ccc(F)cc1 (centres undefined),-5,10,55,8,19,3
COC(=O)c1c(C)n(-c2ccc(OC)cc2)c2ccc(O)cc12,28,52*,16,39,.,16
O=C(NCCN1CCOCC1)c1ccc(Cl)c(S(=O)(=O)N2CCCCCC2)c1,16,66*,9,.,16,9
O=C1c2ccccc2C(=O)C1c1ccc2ccccc2n1,-25,95*,27,49,60,32
Cc1ccc2nc(-c3ccccn3)cc(C(=O)NCCc3ccc(F)cc3)c2c1,2,-6,15,0,8,-12
O=C(CSc1c(Cl)cccc1Cl)N1CCC(c2nc3ccccc3s2)CC1,-15,19,10,51*,5,5
COc1ccc(C(=O)Nc2ccccc2C(=O)N/N=C/c2cccc3ccccc23)cc1,-36,78*,-18,50,-9,33
CCOC(=O)Cc1cc(OC)c(OC)cc1Cc1cc(OC)c(OC)cc1CC(=O)OCC,-5,80*,6,9,-15,-2
Cc1ccc(NCC(=O)N/N=C\c2ccc([N+](=O)[O-])o2)cc1,-9,34,4,-10,68*,-1
COc1ccccc1N1CCN(C2CCCN(C(=O)CCc3cnn(C)c3)C2)CC1 (centres undefined),8,5,7,0,2,4
Cc1ccc(O)c(N)c1,-58,34,-50,37,-10,4
CN(CC(=O)Nc1cccc(F)c1)C(=O)c1ccccc1-n1cnnn1,2,-9,8,-13,2,-5
CCCCn1c(Nc2ccccc2)nc2ccccc21,8,-3,-2,-2,9,-6
COc1cccc(CN2CC(C(=O)NCCc3nccs3)CCC2=O)c1 (centres undefined),5,-7,9,-3,.,3
O=C(c1ccc(NS(=O)(=O)c2ccc(F)cc2)cc1)N1CCC1,-8,-10,-5,3,3,8
COCCN(C(=O)CNC(=O)c1ccco1)C(C(=O)NC1CCCC1)c1cccc(OC)c1 (centres undefined),12,-2,0,-7,-7,-5
O=C(NCc1ccccc1Cl)c1ccc2nc[nH]c2c1,-14,-15,-64,-19,-1,1
Cc1ccc(C(=O)Nc2cccc(C(F)(F)F)c2)cc1NC(=O)c1nccn1C,-9,-49,-6,-7,.,7
O=C(O)c1cc(O)ccc1NC(=O)C(c1ccccc1)c1ccccc1,25,110*,-18,61*,9,9
COc1ccccc1C(=O)NC(=O)COC(=O)c1nc2nc(C)cc(C)n2n1,9,9,6,15,2,-1
O=C(c1cccc(NS(=O)(=O)c2ccc(F)c(F)c2)c1)N1CCN(C(c2ccccc2)c2ccccc2)CC1,18,57*,25,11,3,-12
SMILES,HIF-2a block,TWEAK Fn14 block,Shn3 3UTR inh,TROY NFkB inh,TRPM1 prom inh,EBV LMP1 NFkB
Cc1ccc(-c2csc(Nc3ccccn3)n2)cc1,-4,82*,25,31,10,33
CC1CC(C)CN(S(=O)(=O)c2ccc(NC(=O)CCN3C(=O)C4CC=CCC4C3=O)cc2)C1 (centres undefined),5,4,-17,7,7,72*
CCCCCc1cc(=O)oc2c(C(CCN3CCCC3)c3cc(OC)c(OC)c(OC)c3)c(OC)cc(OC)c12 (centres undefined),3,-24,0,12,95*,-51
COc1ccc2nc(NC(=O)c3ccco3)sc2c1,-45,81*,-12,35,11,16
CCCc1nn(C)c(C(=O)Nc2ccccc2)c1Cl,-76,81*,-42,76*,-28,-5
CN(CCNC(=O)c1c[nH]c2c1ccc1ccccc12)CCNC(=O)c1c[nH]c2c1ccc1ccccc12,-160,-31,1,-40,-32,-4
Cc1ccc2nc(-c3ccccc3)oc(=O)c2c1,-90,108*,-21,-13,.,-2
O=C(CSc1nc(-c2ccccc2)c(-c2ccccc2)o1)N1CCCCC1,-5,-25,7,-6,.,16
O=C(COc1ccc(F)cc1Cl)N(Cc1nnc(-c2ccccc2Cl)o1)C1CC1,-21,-22,4,-9,2,3
COc1ccc(-n2ccn(CC(=O)Nc3ccccc3OC)c(=O)c2=O)cc1,10,2,0,-14,12,-2
Cc1ccc(S(=O)(=O)N2C[C@H]3[C@H]4C(=O)N(c5ccccc5)C(=O)[C@H]4CC(=O)[C@H]3[C@@H]2c2ccccc2F)cc1,-2,8,4,16,.,.
C/C(=N\NC(=O)COc1ccccc1-c1ccccc1)c1ccccn1,13,-71,98*,22,84*,41*
Cn1cccc1/C=C1\CCc2ccccc2C1=O,-182,76*,7,24,-7,16
CN(C)C(=O)CSc1cccc2cccnc12,27,96*,46,6,42,-37
CCc1nnc(N/N=C/c2cc(Br)c(O)cc2O)n1N,6,-1,-3,16,11,0
COc1cccc(C(=O)N2CCN(c3ccc(N4CCOCC4)nn3)CC2)c1,7,4,-6,-11,-7,-3
CN(C)CCN1C(=O)c2cccc3cc([N+](=O)[O-])cc(c23)C1=O,46*,-125,97*,-89,84*,58*
O=C(Nc1ccc(Br)c(C(F)(F)F)c1)c1ccc(C(F)(F)F)cc1,-274,63*,-13,47,.,.
Cc1onc(-c2ccc3c(c2)OCO3)c1-c1ccc2[nH]ccc2c1,25,62*,8,21,25,-8
Cc1cc2cc(CN(CC3CCCO3)C(=S)Nc3ccccc3)c(=O)[nH]c2cc1C (centres undefined),15,27,90*,-33,8,3
Cc1nc2cc(NC(=O)N3c4ccccc4CC3C)ccc2n1C (centres undefined),-121,57*,-12,39,-12,-6
CCN(CC)CCNc1ccc(CO)c2sc3ccccc3c(=O)c12,43*,-50,2,-29,29,-5
CN(CCC#N)c1ccc(/C=C(\C#N)c2ccccn2)cc1,-39,52*,-15,40,1,-16

# High-throughput results: PubChem BioAssay, several laboratories
